KCNQ2 enhance: KCNQ2 (rat) channel potentiation. 310,000 tested, 0.54% active. O88943. B-score at 10 µM. CHO-K1 KCNQ2, FluxOR thallium flux fluorescence; stronger effect = higher value;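 active = fluorescence ratio B-score at least 3 SD of library B-scores, with initial fluorescence B-score within 3 of them, cut at about 5.3 in these data; same plate scores as AID 2156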;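 also: B-score of peak minus minimum over baseline fluorescence ratio after K+ and Tl+ stimulus; positive B-score means potentiation of KCNQ2 with more thallium influx and brighter signal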
KCNQ2 inh: inhibitors of rat KCNQ2 potassium channel; B-score at 10 µM; 310,000 tested, 1.1% active; CHO-K1 KCNQ2, FluxOR thallium flux, 20 min; stronger effect = lower value; AID 2156; O88943;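 active = fluorescence ratio B-score at most minus 3 library SDs, with starting brightness B-score within 2 library SDs, cut at about -5.5 in these data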
Kir21 confirm: confirmation of mouse Kir2.1 potassium channel inhibitors; Kir2.1-expressing cells, FluxOR thallium flux fluorescence; stronger effect = lower value; Tl flux remaining, % of negative control (stronger effect = lower value), % at 10 µM; AID 2032; 2,300 tested, 41% active; shares compounds with KCNQ2 enhance;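 active = Primary-screen hit whose thallium flux fell at least 3 control SD below untreated wells in both duplicates, with normal baseline fluorescence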
HEK293 ctr: parental HEK293 activity in Kir2.1 inhibitor counter-screen | shares compounds with KCNQ2 enhance | parental HEK293 cells, FluxOR thallium flux fluorescence; 0% = unstimulated blank wells | AID 2105 | FluxOR signal as % of negative control (100 = no effect), % at 10 µM | 2,300 tested, 19% active;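 active = dye signal at least 3 control SD above or below untreated wells in both duplicates, raw fluorescence within 3, either direction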;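 also: percent is based on the flux ratio of peak minus minimum fluorescence over baseline F0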
CHO-K1 Tl ctr: counter-screen for KCNQ2 potentiators: effect in parental CHO-K1 cells | shares compounds with KCNQ2 enhance | FluxOR thallium flux fluorescence; zero = vehicle mean+3SD, 100% = vehicle-minus-blank window | activity increase over 3SD of controls, % at 10 µM | 1,200 tested, 43% active | AID 2282;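 active = signal rise of at least 3 SD above the untreated control mean, in both duplicate wells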;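 also: counter screen of KCNQ2 potentiator hits so any rise reflects channel-independent effects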
KCNQ1 sel pot: human KCNQ1 counter-target activity of KCNQ2 potentiators | 1,200 tested, 28% active | activation over 3SD threshold, % at 10 µM | CHO KCNQ1 stable, FluxOR thallium flux fluorescence; beyond 3SD, as % of vehicle-control signal | shares compounds with KCNQ2 enhance;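 active = fluorescence ratio rise of at least 3 SD of vehicle wells above their mean, in both replicate wells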
KCNQ2 pot conf: confirmation of rat KCNQ2 potassium channel potentiators; shares compounds with KCNQ2 enhance; CHO-KCNQ2 cells, FluxOR thallium flux fluorescence; potentiation, less the hit threshold, % at 10 µM; 1,200 tested, 68% active; AID 2287;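 active = fluorescence ratio rising 3 SD or more over the vehicle control mean in both replicates, plus primary screen hit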;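 also: peak minus minimum thallium fluorescence divided by baseline after K/Tl stimulus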
Kir2-1 sel: tests whether KCNQ2 potentiators also affect mouse Kir2.1. shares compounds with KCNQ2 enhance. HEK293 Kir2.1, FluxOR thallium flux fluorescence. activity over 3SD threshold, % at 10 µM. 1,200 tested, 2% active;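 active = fluorescence ratio rise of at least 3 SD above the vehicle-control mean, seen in both replicates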
KCNQ2 W236L MoA: KCNQ2 potentiators acting on retigabine-insensitive rat KCNQ2 W236L mutant; 940 tested, 10% active; CHO KCNQ2-W236L, automated patch clamp current; current increase over 3SD of negative controls (%), stronger effect = higher value, % at 25 µM; shares compounds with KCNQ2 enhance;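 active = current increase at least 3 SD of the untreated controls above them in both duplicate recordings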
Numbers stand for hits; n = inactive; x = no result given. An excerpt weighted towards active compounds, which were near 1.6% of everything screened.

SMILES	KCNQ2 enhance	KCNQ2 inh	Kir21 confirm	HEK293 ctr	others
O=C1/C(=C2\C(=O)N(Cc3ccc(F)cc3)c3ccccc32)SC(=S)N1CCS(=O)(=O)O	x	n	x	x
Cc1cc(S(=O)(=O)NCCCN2CCOCC2)c(C)cc1Cl	n	n	x	x
CSc1nnc(NC(=O)c2ccco2)s1	n	n	x	x
C=CCNC(=S)NC(=O)c1ccc(C)c(Br)c1	5.7	n	n	n	CHO-K1 Tl ctr=22;KCNQ1 sel pot=n;KCNQ2 pot conf=n;Kir2-1 sel=n
Cc1csc(SCC(=O)NC(=O)NC2CCCC2)n1	x	n	x	x
CCOc1cc(C)c(Cl)cc1S(=O)(=O)NCc1ccc2c(c1)OCO2	x	n	68%	n
CN(C)CCCn1cnc2c(c1=N)C(c1ccccc1)c1ccc3ccccc3c1O2 (stereo unspecified)	x	n	n	n
COc1ccccc1CN=C1Nc2ccccc2CS1	x	n	58%	n
Cc1cc(C)n(CC(=O)N/N=C/c2cc(Br)cc([N+](=O)[O-])c2O)n1	6.94	n	n	65.0%	CHO-K1 Tl ctr=n;KCNQ1 sel pot=n;KCNQ2 pot conf=39.6;Kir2-1 sel=n;KCNQ2 W236L MoA=n
Fc1ccc(NC(=S)Nc2ccccc2N2CCOCC2)cc1Cl	x	n	63%	134%
OC1CCCN(Cc2ccc3ccc4cccc5ccc2c3c45)C1 (stereo unspecified)	x	n	48.0%	n
Cc1cc(C(=O)CSc2ccc(F)cc2)cc(C)c1O	n	n	x	x
O=[N+]([O-])c1cc([N+](=O)[O-])c2cccnc2c1Oc1ccccc1O	x	n	62.0%	65.0%
CCSc1nnc(NC(=O)c2nc(S(=O)(=O)Cc3ccc(F)cc3)ncc2Cl)s1	10	n	x	x	CHO-K1 Tl ctr=n;KCNQ1 sel pot=n;KCNQ2 pot conf=49;Kir2-1 sel=n;KCNQ2 W236L MoA=11%
O=S(=O)(c1ccc(Cl)cc1)N1CCCC1c1nc(-c2ccc(Cl)cc2)no1 (stereo unspecified)	x	n	x	x
CC(=O)N1CCN(S(=O)(=O)c2cccc(C(=O)NCCC3=CCCCC3)c2)CC1	x	n	x	x
c1ccc(CCNc2ccnc3cc4ccccc4cc23)cc1	n	n	n	n
N#Cc1c(F)cccc1NCCCn1ccnc1	x	n	x	x
O=C(Nc1ccccc1OC(F)F)c1ccc(S(=O)(=O)N2CCOCC2)cc1	n	n	x	x
O=C1CC(c2ccc(F)cc2)C(n2cncn2)C(O)=C1C1NCCc2ccccc21 (stereo unspecified)	n	n	x	x
O=C(COC(=O)C1CC(=O)N(Cc2ccco2)C1)c1ccc(OC(=O)c2ccccc2)cc1 (stereo unspecified)	n	n	n	n
COC(=O)c1cnc(Oc2ccc(NC(=O)NC(=O)c3ccccc3Cl)cc2)cc1C(F)(F)F	n	n	x	x
O=C(NN1CC(C(=O)OCc2ccc(Cl)cc2Cl)CC1=O)c1ccccc1 (stereo unspecified)	19	n	n	n	CHO-K1 Tl ctr=n;KCNQ1 sel pot=68.5;KCNQ2 pot conf=74.0;Kir2-1 sel=n;KCNQ2 W236L MoA=n
COc1ccc(-c2noc(-c3ccccc3F)n2)cc1	n	n	x	x
CCc1ccc(OC)c(S(=O)(=O)Nc2ccc(Cc3ccncc3)cc2)c1	x	n	x	x
COC(=O)/C(=C\Nc1ccc(Cl)cc1Cl)NC(=O)c1ccc(OC)cc1	x	n	x	x
COC(=O)c1ccc(OC)c(CSc2nnc(COc3ccc(OC)cc3)o2)c1	x	n	x	x
CCOC(=O)C1CCN(C(=O)COC(=O)c2oc3ccccc3c2C)CC1	n	n	x	x
Cc1cc(Cl)c(S(=O)(=O)N2CCCC2)cc1OCC(=O)NC1CCCCC1	27.4	n	n	139.0%	CHO-K1 Tl ctr=n;KCNQ1 sel pot=n;KCNQ2 pot conf=132.9;Kir2-1 sel=n;KCNQ2 W236L MoA=n

Screens deposited in PubChem BioAssay by Johns Hopkins Ion Channel Center.
